Records with an inconclusive call do not appear. Active and inactive are the calls of the source. Unless noted, the call rests on the fitted dose curve; in most records, active means well fitted curve in the direction sought with a large enough effect in the repeat runs; inconclusive means weak or mixed curves; inactive means no such curve, though single readings can be large; an effect the other way counts as inactive or inconclusive.
Assays:
[1] = qHTS assay to identify small molecule antagonists of the thyroid receptor (TR) signaling pathway (AID 743065); further: series mostly up to about 70 µM; nearly all actives have a fitted effect of over 55% in size
How it was run: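 GH3.TRE-Luc rat pituitary cells (two TREs driving luciferase) were dosed with compound, then stimulated with 1 nM T3 (final) for 23.5 h at 37 C. ONE-Glo luminescence was the read-out, with CellTiter-Fluor fluorescence as the cytotoxicity counter-screen.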

[2] = tested on: thyroid hormone receptor (rat, GH3 cells); experiment: qHTS assay to identify small molecule agonists of the thyroid receptor (TR) signaling pathway (AID 743066; calls by dose curve)
[3] = biological target: Estrogen receptor (Homo sapiens) (UniProt P03372); experiment: qHTS assay to identify small molecule antagonists of the estrogen receptor alpha (ER-alpha) signaling pathway (AID 743069; active means well fitted curve in the direction sought with a large enough effect in the signal ratio in the repeat runs, not every such curve was filed as active; the % refers to the signal ratio)
How it was run: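 Beta-lactamase FRET fluorescence is read after 2 hr at room temperature with LiveBLAzer B/G substrate. Before that, ER-alpha-bla HEK293 cells sit 4 hr after plating, then receive compound plus 17beta-estradiol and incubate 18 hr at 37C.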

[4] = qHTS assay to identify small molecule antagonists of the estrogen receptor alpha (ER-alpha) signaling pathway - cell viability counter screen (AID 743074; calls by dose curve;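 further: HEK293 cells carrying ER-alpha-UAS-bla reporter stimulated with 17beta-estradiol; nearly all actives have a fitted effect of over 45% in size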)
[5] = biological target: Estrogen receptor (Homo sapiens) (UniProt P03372); experiment: qHTS assay to identify small molecule agonists of the estrogen receptor alpha (ER-alpha) signaling pathway (AID 743075; calls by dose curve;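 further: HEK293 GripTite cells with ER-alpha and UAS-driven beta-lactamase reporter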)
[6] = biological target: Estrogen receptor (Homo sapiens) (UniProt P03372); experiment: qHTS assay to identify small molecule agonists of the estrogen receptor alpha (ER-alpha) signaling pathway using the BG1 cell line (AID 743079); further: nearly all actives have a fitted effect of over 20% in size
[7] = qHTS assay to identify small molecule antagonists of the estrogen receptor alpha (ER-alpha) signaling pathway using the BG1 cell line (AID 743080; calls by dose curve;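 further: BG1 cells stimulated with 17beta-estradiol alongside compound; series mostly up to about 70 µM; nearly all actives have a fitted effect of over 25% in size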)
How it was run: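 Endogenous full-length ER-alpha in BG1-Luc-4E2 cells drives a stably integrated 4×ERE luciferase gene; compounds were tested against 17beta-estradiol over 21.5 h, with luminescence and multiplexed viability fluorescence recorded.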

[8] = qHTS assay to identify small molecule antagonists of the estrogen receptor alpha (ER-alpha) signaling pathway using the BG1 cell line - cell viability counter screen (AID 743081);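 further: compound given together with 17beta-estradiol as the ER stimulus; series mostly up to about 70 µM; nearly all actives have a fitted effect of over 45% in size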
Aromatase (Homo sapiens) = Aromatase (Homo sapiens) (UniProt P11511); experiment: qHTS assay to identify aromatase inhibitors (AID 743083); further: series mostly up to about 70 µM; nearly all actives have a fitted effect of over 55% in size
[9] = qHTS assay to identify aromatase inhibitors - cell viability counter screen (AID 743084);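 further: cells stimulated with testosterone during compound exposure; nearly all actives have a fitted effect of over 55% in size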
[10] = biological target: Aryl hydrocarbon receptor (Homo sapiens) (UniProt P35869); experiment: qHTS assay to identify small molecule that activate the aryl hydrocarbon receptor (AhR) signaling pathway (AID 743085);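 further: HG2L7.5c1 human HepG2 liver cells with stably integrated DRE-driven firefly reporter; series mostly up to about 70 µM; nearly all actives have a fitted effect of over 15% in size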
How it was run: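 Measured in HG2L7.5c1 cells: CellTiter-Fluor signal (30 min incubation, 37C) for viability, then luciferase luminescence (30 min, room temperature). Compound contact time was 24 h at 37C, following a 5 h pre-incubation.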

[11] = biological target: Peroxisome proliferator-activated receptor gamma (Homo sapiens) (UniProt P37231); experiment: qHTS assay to identify small molecule agonists of the peroxisome proliferator-activated receptor gamma (PPARg) signaling pathway (AID 743094; active means well fitted activation curve with a large enough effect in the signal ratio in the repeat runs, not every such curve was filed as active; the % refers to the signal ratio)
How it was run: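 Cells from the PPARg UAS-bla HEK293H line are plated and incubated 5 h at 37C. Compounds in DMSO are pinned in and left 17 h at 37C. LiveBLAzer B/G substrate is then added for 1 h at room temperature before fluorescence is measured.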

[12] = biological target: Peroxisome proliferator-activated receptor gamma (Homo sapiens) (UniProt P37231); experiment: qHTS assay to identify small molecule antagonists of the peroxisome proliferator-activated receptor gamma (PPARg) signaling pathway (AID 743191; calls by dose curve; further: series mostly up to about 63 µM; nearly all actives have a fitted effect of over 30% in size)
How it was run: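 GeneBLAzer PPARg UAS-bla HEK293H cells, 5 h post-plating, exposed to compounds 17 h at 37C. LiveBLAzer B/G FRET substrate added for 1 h at room temperature; beta-lactamase reporter read by fluorescence intensity.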

[13] = qHTS assay to identify small molecule antagonists of the peroxisome proliferator-activated receptor gamma (PPARg) signaling pathway - cell viability counter screen (AID 743194); further: nearly all actives have a fitted effect of over 55% in size
How it was run: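 Cytotoxicity counter screen in PPARg-bla HEK293H cells, same wells as reporter assay. Compounds plus 50 nM rosiglitazone (final) for 17 h at 37 C, then viability read by CellTiter-Glo luminescence.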

[14] = qHTS assay for small molecule agonists of the antioxidant response element (ARE) signaling pathway - cell viability counter screen (AID 743203; calls by dose curve; further: nearly all actives have a fitted effect of over 55% in size)
How it was run: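 Cytotoxicity was tested in parallel with the ARE reporter screen. ARE-bla HepG2 cells were exposed to compounds for 16 hrs, and viability was taken from CellTiter-Glo luminescence.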

[15] = qHTS assay for small molecule activators of the heat shock response signaling pathway - cell viability counter screen (AID 743209); further: nearly all actives have a fitted effect of over 50% in size
How it was run: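 Cytotoxicity counter screen run in parallel with the HSE beta-lactamase reporter, using the same wells. HeLa HSE-bla cells received compound for 5 h at 37 C; ATP-based CellTiter-Glo luminescence was measured after 30 min at room temperature.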

[16] = qHTS assay to identify small molecule that activate the aryl hydrocarbon receptor (AhR) signaling pathway - cell viability counter screen (AID 743086);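 further: HepG2 liver cells carrying the AhR DRE luciferase reporter; series mostly up to about 70 µM; nearly all actives have a fitted effect of over 45% in size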
How it was run: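 HepG2-AhR-luc (HG2L7.5c1) cells, 4000/well, treated 24 h at 37 C with compound; viability measured as CellTiter-Fluor fluorescence after 30 min in the same wells as the luciferase read.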

[17] = qHTS assay to identify small molecule agonists of the peroxisome proliferator-activated receptor delta (PPARd) signaling pathway - cell viability counter screen (AID 743211); further: nearly all actives have a fitted effect of over 55% in size
How it was run: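 Following 5 h plating at 37 C and 5% CO2, PPARd UAS-bla HEK293H cells took up test compounds for 17 h. Viability was quantified by luminescence 30 min after CellTiter-Glo addition at room temperature.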

[18] = qHTS assay for small molecule agonists of the antioxidant response element (ARE) signaling pathway (AID 743202; active means well fitted activation curve with a large enough effect in the signal ratio in the repeat runs, not every such curve was filed as active; the % refers to the signal ratio)
How it was run: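 HepG2 ARE-bla reporter line, 2,000 cells/well; 5 h preincubation 37 C/5% CO2; compound (DMSO) 16 h 37 C; B/G FRET substrate 2 h RT; fluorescence intensity.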

[19] = qHTS assay for small molecule activators of the heat shock response signaling pathway (AID 743210; active means well fitted activation curve with a large enough effect in the signal ratio in the repeat runs, with a control signal flat, not every such curve was filed as active; the % refers to the signal ratio;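 further: HeLa cells with beta-lactamase reporter driven by heat shock elements; series mostly up to about 63 µM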)
How it was run: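 Beta-lactamase reporter read-out: FRET substrate fluorescence after 2.5 h at RT, following 5 h compound treatment at 37 C of HeLa cells carrying HSE-driven bla reporter; quantitative HTS format.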
On the % scale 0 is the no-effect control and ±100 the full control effect.

Sequence of Aromatase (Homo sapiens) (P11511 whole entry, looked up): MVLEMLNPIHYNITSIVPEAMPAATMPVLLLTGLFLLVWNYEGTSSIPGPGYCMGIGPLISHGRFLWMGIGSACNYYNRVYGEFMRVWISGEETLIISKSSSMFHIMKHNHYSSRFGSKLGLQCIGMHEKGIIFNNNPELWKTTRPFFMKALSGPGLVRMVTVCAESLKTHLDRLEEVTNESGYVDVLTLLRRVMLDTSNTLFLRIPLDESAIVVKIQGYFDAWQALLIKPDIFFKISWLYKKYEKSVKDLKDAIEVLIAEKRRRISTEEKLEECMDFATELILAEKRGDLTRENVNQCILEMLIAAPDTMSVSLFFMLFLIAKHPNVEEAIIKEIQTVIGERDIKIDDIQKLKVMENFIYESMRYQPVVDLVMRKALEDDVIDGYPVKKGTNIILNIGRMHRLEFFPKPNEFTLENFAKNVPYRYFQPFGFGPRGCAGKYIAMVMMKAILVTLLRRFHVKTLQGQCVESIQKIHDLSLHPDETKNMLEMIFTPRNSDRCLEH
Sequence of Peroxisome proliferator-activated receptor gamma (Homo sapiens) (P37231 whole entry, looked up): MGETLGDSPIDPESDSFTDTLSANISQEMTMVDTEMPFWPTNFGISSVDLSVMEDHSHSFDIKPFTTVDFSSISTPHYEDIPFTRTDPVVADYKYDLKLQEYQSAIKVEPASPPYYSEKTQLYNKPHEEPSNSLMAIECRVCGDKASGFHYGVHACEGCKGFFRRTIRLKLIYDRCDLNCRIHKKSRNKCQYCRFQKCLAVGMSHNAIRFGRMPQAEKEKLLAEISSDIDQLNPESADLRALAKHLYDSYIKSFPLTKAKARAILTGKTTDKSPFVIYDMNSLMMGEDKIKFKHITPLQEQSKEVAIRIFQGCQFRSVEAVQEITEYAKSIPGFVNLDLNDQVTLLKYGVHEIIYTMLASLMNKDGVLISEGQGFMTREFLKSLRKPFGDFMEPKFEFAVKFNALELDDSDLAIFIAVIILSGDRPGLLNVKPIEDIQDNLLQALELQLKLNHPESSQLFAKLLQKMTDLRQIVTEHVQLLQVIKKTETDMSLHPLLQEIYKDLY
Sequence of Aryl hydrocarbon receptor (Homo sapiens) (P35869 whole entry, looked up): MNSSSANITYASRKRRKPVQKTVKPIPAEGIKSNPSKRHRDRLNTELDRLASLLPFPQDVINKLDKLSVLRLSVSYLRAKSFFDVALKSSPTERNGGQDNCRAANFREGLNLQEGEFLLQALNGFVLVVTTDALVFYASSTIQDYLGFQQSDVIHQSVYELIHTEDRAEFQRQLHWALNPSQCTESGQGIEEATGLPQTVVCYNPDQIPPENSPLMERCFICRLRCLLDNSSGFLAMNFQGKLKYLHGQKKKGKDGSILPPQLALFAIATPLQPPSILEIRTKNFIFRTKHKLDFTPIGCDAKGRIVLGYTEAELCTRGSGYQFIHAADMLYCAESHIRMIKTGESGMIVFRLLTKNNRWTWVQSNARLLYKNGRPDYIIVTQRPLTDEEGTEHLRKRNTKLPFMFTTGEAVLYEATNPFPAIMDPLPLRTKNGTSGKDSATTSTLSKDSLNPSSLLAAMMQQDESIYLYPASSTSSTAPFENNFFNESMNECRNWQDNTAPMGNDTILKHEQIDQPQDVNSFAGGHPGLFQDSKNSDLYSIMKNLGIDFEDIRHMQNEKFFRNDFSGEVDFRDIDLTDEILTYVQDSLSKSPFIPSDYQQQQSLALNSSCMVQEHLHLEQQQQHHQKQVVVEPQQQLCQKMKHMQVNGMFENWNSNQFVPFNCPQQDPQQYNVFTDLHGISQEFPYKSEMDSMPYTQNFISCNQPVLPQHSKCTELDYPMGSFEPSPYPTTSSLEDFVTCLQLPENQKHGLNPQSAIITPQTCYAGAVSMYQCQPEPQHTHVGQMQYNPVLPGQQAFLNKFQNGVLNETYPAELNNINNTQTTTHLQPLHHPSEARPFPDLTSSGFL
Sequence of Estrogen receptor (Homo sapiens) (P03372 whole entry, looked up): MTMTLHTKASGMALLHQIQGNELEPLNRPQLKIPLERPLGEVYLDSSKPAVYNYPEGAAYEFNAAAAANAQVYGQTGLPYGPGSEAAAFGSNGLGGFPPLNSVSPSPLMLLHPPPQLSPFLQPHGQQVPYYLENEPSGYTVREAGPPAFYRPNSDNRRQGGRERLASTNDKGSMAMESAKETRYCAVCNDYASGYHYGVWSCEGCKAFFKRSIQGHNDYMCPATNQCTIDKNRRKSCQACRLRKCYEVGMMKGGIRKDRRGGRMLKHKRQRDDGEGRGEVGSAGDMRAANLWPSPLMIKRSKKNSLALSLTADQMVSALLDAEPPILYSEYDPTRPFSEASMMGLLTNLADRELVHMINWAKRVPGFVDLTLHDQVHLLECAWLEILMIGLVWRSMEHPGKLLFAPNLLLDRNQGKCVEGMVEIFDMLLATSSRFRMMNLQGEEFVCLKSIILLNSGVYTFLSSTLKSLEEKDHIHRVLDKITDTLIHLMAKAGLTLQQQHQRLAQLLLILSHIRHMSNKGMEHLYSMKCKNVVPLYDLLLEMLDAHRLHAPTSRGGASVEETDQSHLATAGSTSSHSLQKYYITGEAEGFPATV

CN(C)c1cc(NC(=O)CNC(C)(C)C)c(O)c2c1C[C@H]1C[C@H]3[C@H](N(C)C)C(=O)C(C(N)=O)=C(O)[C@@]3(O)C(=O)C1=C2O
inactive: Potency [1] | Potency [2] | outcome [3] | Potency [4] | Potency [5] | Potency [6] | Potency [7] | outcome [8] | Potency (Aromatase (Homo sapiens)) | outcome [9] | Potency [10] | outcome [11] | outcome [12] | outcome [13] | outcome [14] | Potency [15]

Cc1ccccc1C#N
inactive: Potency [1] | Potency [2] | outcome [3] | Potency [4] | Potency [5] | Potency [6] | Potency [7] | outcome [8] | Potency (Aromatase (Homo sapiens)) | outcome [9] | Potency [10] | outcome [16] | outcome [11] | outcome [12] | outcome [14] | Potency [15] | outcome [17]

Cc1ccccc1OCC(=O)O
inactive: Potency [1] | Potency [2] | outcome [3] | Potency [4] | Potency [5] | Potency [6] | Potency [7] | outcome [8] | Potency (Aromatase (Homo sapiens)) | outcome [9] | Potency [10] | outcome [11] | outcome [13] | Potency [18] | outcome [14] | Potency [15] | outcome [19] | outcome [17]

C/C=C(\C)C=O
inactive: Potency [1] | Potency [2] | outcome [3] | Potency [4] | Potency [5] | Potency [6] | Potency [7] | outcome [8] | Potency (Aromatase (Homo sapiens)) | outcome [9] | Potency [10] | outcome [16] | outcome [11] | outcome [12] | outcome [13] | Potency [18] | outcome [14] | outcome [17]

CN(C)CCCN(C)C
inactive: activity, negative = inhibition [1] 0.44% [at 8.44 µM] | activation [2] -3.73% [at 8.08 µM] | activity, negative = inhibition [3] 3.46% [at 6.71 µM] | activity, negative = cytotoxicity [4] 12.6% [at 6.72 µM] | activation [5] -1.03% [at 6.71 µM] | activation [6] -6.84% [at 8.47 µM] | activity change, negative = inhibition [7] 2.33% [at 8.47 µM] | activity change, negative = cytotoxicity [8] 12.4% [at 8.47 µM] | activity, negative = inhibition (Aromatase (Homo sapiens)) 7.56% [at 8.47 µM] | activity change, negative = cytotoxicity [9] 2.06% [at 8.47 µM] | activation [10] -0.58% [at 8.47 µM] | viability change, negative = cytotoxic [16] -2.64% [at 8.47 µM] | activation [11] -0.396% [at 7.08 µM] | ratio activity, negative = inhibition [12] 4.44% [at 5.95 µM] | activity change, negative = cytotoxicity [13] -7.23% [at 5.95 µM] | activation [18] -1.85% [at 8.36 µM] | viability change, negative = cytotoxic [14] 5.88% [at 8.36 µM] | activation [19] -0.827% [at 5.95 µM]

C=CC(C)(CCC=C(C)C)OC(=O)C(C)C (stereo unspecified)
inactive: Potency [1] | Potency [2] | outcome [3] | Potency [4] | Potency [5] | Potency [6] | Potency [7] | outcome [8] | Potency (Aromatase (Homo sapiens)) | outcome [9] | Potency [10] | outcome [11] | outcome [12] | outcome [13] | Potency [18] | outcome [14] | Potency [15] | outcome [19]

CC(=O)Nc1ccc(S(=O)(=O)Nc2cc(C)on2)cc1
inactive: Potency [1] | Potency [2] | outcome [3] | Potency [4] | Potency [5] | Potency [6] | Potency [7] | outcome [8] | Potency (Aromatase (Homo sapiens)) | outcome [9] | Potency [10] | outcome [16] | outcome [11] | outcome [13] | Potency [18] | outcome [14] | Potency [15] | outcome [19]

COC(=O)N/N=C/c1c[n+]([O-])c2ccccc2[n+]1[O-]
inactive: Potency [1] | Potency [2] | outcome [3] | Potency [4] | Potency [5] | Potency [6] | Potency [7] | outcome [8] | Potency (Aromatase (Homo sapiens)) | outcome [9] | Potency [10] | outcome [11] | outcome [12] | outcome [14] | Potency [15] | outcome [19] | outcome [17]

CN(C)c1ccncc1
inactive: Potency [1] | Potency [2] | outcome [3] | Potency [4] | Potency [5] | Potency [6] | Potency [7] | outcome [8] | Potency (Aromatase (Homo sapiens)) | outcome [9] | Potency [10] | outcome [16] | outcome [13] | Potency [18] | outcome [14] | Potency [15] | outcome [17]

CC(C)(C)OC(=O)c1ccccc1C(=O)O
inactive: Potency [1] | Potency [2] | outcome [3] | Potency [4] | Potency [5] | Potency [6] | Potency [7] | outcome [8] | Potency (Aromatase (Homo sapiens)) | outcome [9] | Potency [10] | outcome [11] | outcome [12] | outcome [13] | Potency [18] | Potency [15]

CCCCCCCCCCCCCCCCN(C)C
inactive: activity, negative = inhibition [1] 0.216% [at 8.44 µM] | activation [2] 0.259% [at 8.08 µM] | activity, negative = inhibition [3] -6.54% [at 6.71 µM] | activity, negative = cytotoxicity [4] -9.33% [at 6.72 µM] | activation [5] -5.38% [at 6.71 µM] | activation [6] -2.47% [at 8.47 µM] | activity change, negative = inhibition [7] -1.23% [at 8.47 µM] | activity change, negative = cytotoxicity [8] -2.87% [at 8.47 µM] | activity, negative = inhibition (Aromatase (Homo sapiens)) 3.06% [at 8.47 µM] | activity change, negative = cytotoxicity [9] 0.21% [at 8.47 µM] | activation [10] -0.709% [at 8.47 µM] | viability change, negative = cytotoxic [16] -0.517% [at 8.47 µM] | activation [18] 0.808% [at 8.36 µM] | viability change, negative = cytotoxic [14] 8.57% [at 8.36 µM] | activity change, negative = cytotoxicity [15] -2.6% [at 5.95 µM] | activation [19] -0.814% [at 5.95 µM] | activity change, negative = cytotoxicity [17] 1.19% [at 5.95 µM]

C=CCn1cc[n+](C)c1
inactive: Potency [1] | Potency [2] | outcome [3] | Potency [4] | Potency [5] | Potency [6] | Potency [7] | outcome [8] | Potency (Aromatase (Homo sapiens)) | outcome [9] | Potency [10] | outcome [16] | outcome [12] | outcome [13] | Potency [18] | outcome [14] | Potency [15] | outcome [19] | outcome [17]

Nc1ccc(C(=O)NCC(=O)O)cc1
inactive: Potency [1] | Potency [2] | outcome [3] | Potency [4] | Potency [5] | Potency [6] | Potency [7] | outcome [8] | Potency (Aromatase (Homo sapiens)) | outcome [9] | Potency [10] | outcome [12] | outcome [13] | Potency [18] | outcome [14] | outcome [19] | outcome [17]

CC[C@@]1(c2ccccc2)NC(=O)N(C)C1=O
inactive: Potency [1] | Potency [2] | outcome [3] | Potency [4] | Potency [5] | Potency [6] | Potency [7] | outcome [8] | Potency (Aromatase (Homo sapiens)) | outcome [9] | Potency [10] | outcome [16] | outcome [11] | outcome [12] | outcome [13] | Potency [18] | outcome [14] | Potency [15] | outcome [19]

COc1cc(OC)cc(OC)c1
inactive: Potency [1] | Potency [2] | outcome [3] | Potency [4] | Potency [5] | Potency [6] | Potency [7] | outcome [8] | Potency (Aromatase (Homo sapiens)) | outcome [9] | Potency [10] | outcome [12] | outcome [13] | Potency [18] | Potency [15] | outcome [19]

— PubChem BioAssay (Tox21)
